# About 79,000 compounds went through this panel and 15% of them were active in at least one assay; those are over-represented in the sample as a whole. Values without a mark were called inactive. No stated cut-off is given here; in the data, active means growth inhibition above about 70%; inactive means the rest.
# Test: NCI Yeast Anticancer Drug Screen. Data for the bub3 strain (AID 167)
# Conditions: S. cerevisiae bub3 mutant strain, at 50.0 µM, active compounds read high
# Method in brief: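 Compounds were applied to a genetically altered yeast strain carrying a cell-cycle control defect. Growth inhibition was scored against vehicle-treated controls.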
row,Compound,growth inhibition [%]
1,O=S1(=O)CC2(N3CCOCC3)C3CCC(C3)C21 (stereo not drawn),9.15
2,NC(c1ccccc1)C(Cl)c1ccccc1 (stereo not drawn),14.9
3,COc1ccc([Se]c2ccc(OC)cc2OC)c(OC)c1,8.5
4,CN1CCN[C@@H]2CCCC[C@@H]21,5.65
5,CCN(CC)CCc1ccncc1,-5.05
6,O=C=Nc1ccc(Cl)cc1,-2.45
7,CP(=S)(c1ccccc1)P(C)(=S)c1ccccc1 (stereo not drawn),-21.2
8,CC(=O)OC1CCC2(C)C(CCC3C2CCC2(C)C3CC(CC(=O)O)C2OC(C)=O)C1 (stereo not drawn),3.3
9,CCOP(=O)(OCC)/C(C#N)=C/C=C/c1ccco1,-40.1
10,N=Cc1c(O)[nH]c(=O)[nH]c1=O,0.65
11,CC(=O)O[C@H]1CC[C@]2(C)[C@H]3CC[C@]4(C)[C@@H](OC(C)=O)CC[C@H]4[C@@H]3[C@H](C=O)[C@]2(O)C1,-0.75
12,COC(=O)C(O)(c1ccccc1)C1CCCC1 (stereo not drawn),10.1
13,NP(=O)(Oc1cccc2c(OP(N)(=O)N(CCCl)CCCl)cccc12)N(CCCl)CCCl (stereo not drawn),-3.25
14,COc1ccc(C(O)(C(=O)OCCSC)c2ccc(OC)cc2)cc1,9
15,CCC1(CC)C(=O)NC(=NCCCC(N)C(=O)O)NC1=O (stereo not drawn),23.6
16,CNCCc1ccc(O)cc1,1.35
17,CCC[As](=O)(O)Cc1ccccc1C,18
18,Nc1ccc(Sc2ccc(N)cc2)cc1,-8.25
19,CCP(=S)(CC)P(=S)(CC)CC,-11.8
20,CCOP(=O)(OCC)/C(C#N)=C/c1cccs1,-41.8

row,Compound,growth inhibition [%]
1,CC(C)OP(=O)(OC(C)C)C(=O)Nc1ccc(Cl)cc1,16.5
2,COP(=O)(OC)O/C(=C(/OP(=O)(OC)OC)c1ccccc1)c1ccccc1,-1.35
3,O=C1C2C3c4ccccc4C(C2C(=O)N1c1ccccc1)[n+]1ccccc13 (stereo not drawn),7.1
4,C=Cn1nnnc1N,14.3
5,CC(Br)[N+](=O)[O-] (stereo not drawn),-8.7
6,COC(=O)C1C(=O)NC2(C)CC1c1ccccc1O2 (stereo not drawn),-12.5
7,O=P(OCCCl)(OCCCl)OCCCl,0.15
8,CCCCCCNC1C=CCC1 (stereo not drawn),5.15
9,CC(C)(C)c1cc(C=C(C#N)C#N)cc(C(C)(C)C)c1O,48.6
10,CO[C@H]1C=CC2=CCN3CCC4=C(CC(=O)OC4)[C@]23C1,-21.9
11,CC1CC(C)(C)[N+](C)(CCC(C(N)=O)(c2ccccc2)c2ccccc2)C1 (stereo not drawn),-16.4
12,O=c1c(O)c(-c2ccccc2)oc2ccccc12.[Zr],22.4
13,C1C[OH+]CC[OH+]CC[OH+]CC[OH+]CC[OH+]1.[Cl-].[V],-12
14,O=C(COc1ccccc1Cl)Nc1ccc[n+](Cc2ccc(S(=O)(=O)F)cc2)c1,-3.15
15,COc1ccc(OP2OCC(C)O2)cc1 (stereo not drawn),-2.6
16,CC1OC(OC2C(O)C(O)C(O)C(O)C2O)C(N)CC1N=C(N)C(=O)O (stereo not drawn),-0.35
17,CC1(C)C(=O)N(O)C(C)(C)N1N=O,15.4
18,CC(N)Cc1c[nH]c2ccccc12 (stereo not drawn),-1.75
19,O=C1CN=C(c2ccccc2)c2cc(Cl)ccc2N1,8.55

# Test: NCI Yeast Anticancer Drug Screen. Data for the mlh1 rad18 strain (AID 175)
# Conditions: S. cerevisiae mlh1 rad18 strain growth inhibition; at 50.0 µM; active compounds read high
# Method in brief: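 Growth inhibition of the yeast strain was measured after compound exposure and expressed relative to vehicle-treated controls. The strain carries defined defects in DNA damage repair.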
row,Compound,growth inhibition [%]
1,O=S1(=O)CC2(N3CCOCC3)C3CCC(C3)C21 (stereo not drawn),11.6
2,NC(c1ccccc1)C(Cl)c1ccccc1 (stereo not drawn),-7.55
3,COc1ccc([Se]c2ccc(OC)cc2OC)c(OC)c1,-13.2
4,CN1CCN[C@@H]2CCCC[C@@H]21,-11.6
5,CCN(CC)CCc1ccncc1,9.65
6,O=C=Nc1ccc(Cl)cc1,-15.9
7,CP(=S)(c1ccccc1)P(C)(=S)c1ccccc1 (stereo not drawn),-31
8,CC(=O)OC1CCC2(C)C(CCC3C2CCC2(C)C3CC(CC(=O)O)C2OC(C)=O)C1 (stereo not drawn),24
9,CCOP(=O)(OCC)/C(C#N)=C/C=C/c1ccco1,1.8
10,N=Cc1c(O)[nH]c(=O)[nH]c1=O,-0.8
11,CC(=O)O[C@H]1CC[C@]2(C)[C@H]3CC[C@]4(C)[C@@H](OC(C)=O)CC[C@H]4[C@@H]3[C@H](C=O)[C@]2(O)C1,8.7
12,COC(=O)C(O)(c1ccccc1)C1CCCC1 (stereo not drawn),-9.5
13,NP(=O)(Oc1cccc2c(OP(N)(=O)N(CCCl)CCCl)cccc12)N(CCCl)CCCl (stereo not drawn),16.9
14,COc1ccc(C(O)(C(=O)OCCSC)c2ccc(OC)cc2)cc1,0.1
15,CCC1(CC)C(=O)NC(=NCCCC(N)C(=O)O)NC1=O (stereo not drawn),7.4
16,CNCCc1ccc(O)cc1,-0.65
17,CCC[As](=O)(O)Cc1ccccc1C,22.1
18,Nc1ccc(Sc2ccc(N)cc2)cc1,23.1
19,CCP(=S)(CC)P(=S)(CC)CC,7.45
20,CCOP(=O)(OCC)/C(C#N)=C/c1cccs1,-13.7

row,Compound,growth inhibition [%]
1,CC(C)OP(=O)(OC(C)C)C(=O)Nc1ccc(Cl)cc1,-8
2,COP(=O)(OC)O/C(=C(/OP(=O)(OC)OC)c1ccccc1)c1ccccc1,25.1
3,O=C1C2C3c4ccccc4C(C2C(=O)N1c1ccccc1)[n+]1ccccc13 (stereo not drawn),30.2
4,C=Cn1nnnc1N,4.5
5,CC(Br)[N+](=O)[O-] (stereo not drawn),5.35
6,COC(=O)C1C(=O)NC2(C)CC1c1ccccc1O2 (stereo not drawn),-1.45
7,O=P(OCCCl)(OCCCl)OCCCl,-5
8,CCCCCCNC1C=CCC1 (stereo not drawn),4.25
9,CC(C)(C)c1cc(C=C(C#N)C#N)cc(C(C)(C)C)c1O,6.45
10,CO[C@H]1C=CC2=CCN3CCC4=C(CC(=O)OC4)[C@]23C1,-15.4
11,CC1CC(C)(C)[N+](C)(CCC(C(N)=O)(c2ccccc2)c2ccccc2)C1 (stereo not drawn),3.05
12,O=c1c(O)c(-c2ccccc2)oc2ccccc12.[Zr],-7.75
13,C1C[OH+]CC[OH+]CC[OH+]CC[OH+]CC[OH+]1.[Cl-].[V],-1
14,O=C(COc1ccccc1Cl)Nc1ccc[n+](Cc2ccc(S(=O)(=O)F)cc2)c1,-0.7
15,COc1ccc(OP2OCC(C)O2)cc1 (stereo not drawn),2.5
16,CC1OC(OC2C(O)C(O)C(O)C(O)C2O)C(N)CC1N=C(N)C(=O)O (stereo not drawn),23.6
17,CC1(C)C(=O)N(O)C(C)(C)N1N=O,19.6
18,CC(N)Cc1c[nH]c2ccccc12 (stereo not drawn),12.8
19,O=C1CN=C(c2ccccc2)c2cc(Cl)ccc2N1,32.2

# From PubChem BioAssay (NCI)
